Test results published in PubChem BioAssay AID1159580 (chemical genetic matrix, 2015).
About 2,000 (36%) of roughly 5,500 compounds were called active. Inconclusive results (about 18%) are left out. Cut-off read from the data, not from the text of the source: active = normalized growth mostly below about 0.91 (no sharp cut-off); inconclusive = no clear call, values can overlap the other calls; inactive = mostly above about 0.92. The list shows a part of the results.

Test: chemical genetic growth profiling, strain panel (AID 1159580);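 note: tested at 20 µM; growth read once vehicle control cultures reached saturation at 30 °C; 1 = growth at the plate median or of vehicle wells; lower values mean less growth of the strain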
Settings: growth OD
[1] = S. cerevisiae deletion strains, locus YCL061C, strain MRC1, stronger effect = lower value
[2] = S. cerevisiae deletion strains, locus YHR030C, strain SLT2, stronger effect = lower value
[3] = S. cerevisiae deletion strains, locus YJL187C, strain SWE1, stronger effect = lower value

Measured: normalized growth

O=C1NC(c2ccccc2Cl)Nc2ccccc21 (stereo not drawn)
inactive: S. cerevisiae deletion strains, locus YAL013W, strain DEP1, stronger effect = lower value 0.997 | S. cerevisiae deletion strains, locus YBR229C, strain ROT2, stronger effect = lower value 1 | [1] 0.992 | S. cerevisiae deletion strains, locus YDL101C, strain DUN1, stronger effect = lower value 1.01 | S. cerevisiae deletion strains, locus YDL134C, strain PPH21, stronger effect = lower value 1.01 | S. cerevisiae deletion strains, locus YDR150W, strain NUM1, stronger effect = lower value 0.998 | S. cerevisiae deletion strains, locus YEL061C, strain CIN8, stronger effect = lower value 0.981 | S. cerevisiae deletion strains, locus YGR078C, strain PAC10, stronger effect = lower value 0.997 | [2] 1.04 | S. cerevisiae deletion strains, locus YHR087W, strain rtc3, stronger effect = lower value 0.998 | [3] 0.993 | S. cerevisiae deletion strains, locus YJR043C, strain POL32, stronger effect = lower value 1.02 | S. cerevisiae deletion strains, locus YJR075W, strain HOC1, stronger effect = lower value 0.97 | S. cerevisiae deletion strains, locus YLR039C, strain RIC1, stronger effect = lower value 0.973 | S. cerevisiae deletion strains, locus YLR058C, strain SHM2 (second series), stronger effect = lower value 1 | S. cerevisiae deletion strains, locus YLR085C, strain ARP6, stronger effect = lower value 0.951 | S. cerevisiae deletion strains, locus YLR262C, strain YPT6, stronger effect = lower value 0.977 | S. cerevisiae deletion strains, locus YML094W, strain GIM5, stronger effect = lower value 0.989 | S. cerevisiae deletion strains, locus YMR219W, strain ESC1, stronger effect = lower value 1 | S. cerevisiae deletion strains, locus YMR263W, strain SAP30, stronger effect = lower value 1.01 | S. cerevisiae deletion strains, locus YNL153C, strain GIM3, stronger effect = lower value 1 | S. cerevisiae deletion strains, locus YNL298W, strain CLA4 (second series), stronger effect = lower value 0.997 | S. cerevisiae deletion strains, locus YNL322C, strain KRE1, stronger effect = lower value 0.99 | S. cerevisiae deletion strains, locus YNR030W, strain Alg12, stronger effect = lower value 0.984 | S. cerevisiae deletion strains, locus YPL055C, strain LGE1, stronger effect = lower value 1.03 | S. cerevisiae deletion strains, locus YPL241C, strain CIN2, stronger effect = lower value 0.981 | S. cerevisiae deletion strains, locus YPR135W, strain CTF4, stronger effect = lower value 1.05 | S. cerevisiae strains, strain wild type, stronger effect = lower value 1.01

CC[C@]12C=CCN3CC[C@@]4(c5ccc(OC)cc5N(C)C4[C@@](O)(C(=O)OC)[C@@H]1OC(C)=O)[C@@H]32 (stereo partly drawn)
inactive: S. cerevisiae deletion strains, locus YAL021C, strain ccr4, stronger effect = lower value 1.01 | S. cerevisiae deletion strains, locus YAL026C, strain drs2, stronger effect = lower value 0.993 | S. cerevisiae deletion strains, locus YAL030W, strain snc1, stronger effect = lower value 1.02 | S. cerevisiae deletion strains, locus YBL061C, strain skt5, stronger effect = lower value 1.01 | S. cerevisiae deletion strains, locus YBR009C, strain hhf1, stronger effect = lower value 1.01 | S. cerevisiae deletion strains, locus YBR023C, strain chs3, stronger effect = lower value 1.01 | S. cerevisiae deletion strains, locus YBR171W, strain sec66, stronger effect = lower value 0.995 | S. cerevisiae deletion strains, locus YBR231C, strain swc5, stronger effect = lower value 0.996 | S. cerevisiae deletion strains, locus YBR279W, strain paf1, stronger effect = lower value 1 | S. cerevisiae deletion strains, locus YCL011C, strain gbp2, stronger effect = lower value 1.02 | S. cerevisiae deletion strains, locus YCL016C, strain dcc1, stronger effect = lower value 0.988 | [1] 1.01 | S. cerevisiae deletion strains, locus YCL069W, strain vba3, stronger effect = lower value 1 | S. cerevisiae deletion strains, locus YCR088W, strain abp1, stronger effect = lower value 1 | S. cerevisiae deletion strains, locus YDL005C, strain med2, stronger effect = lower value 0.992 | S. cerevisiae deletion strains, locus YDL040C, strain nat1, stronger effect = lower value 1.02 | S. cerevisiae deletion strains, locus YDR001C, strain nth1, stronger effect = lower value 1.02 | S. cerevisiae deletion strains, locus YDR069C, strain doa4, stronger effect = lower value 0.989 | S. cerevisiae deletion strains, locus YDR137W, strain rgp1, stronger effect = lower value 0.949 | S. cerevisiae deletion strains, locus YDR159W, strain sac3, stronger effect = lower value 1 | S. cerevisiae deletion strains, locus YDR195W, strain ref2 1.01 | S. cerevisiae deletion strains, locus YDR297W, strain sur2, stronger effect = lower value 0.996 | S. cerevisiae deletion strains, locus YDR334W, strain swr1, stronger effect = lower value 1.04 | S. cerevisiae deletion strains, locus YDR335W, strain msn5, stronger effect = lower value 1.01 | S. cerevisiae deletion strains, locus YDR392W, strain spt3, stronger effect = lower value 0.943 | S. cerevisiae deletion strains, locus YEL003W, strain gim4, stronger effect = lower value 1 | S. cerevisiae deletion strains, locus YEL037C, strain rad23, stronger effect = lower value 1 | S. cerevisiae deletion strains, locus YEL061C, strain CIN8 (second series), stronger effect = lower value 1.02 | S. cerevisiae deletion strains, locus YER015W, strain faa2, stronger effect = lower value 1.01 | S. cerevisiae deletion strains, locus YER016W, strain bim1, stronger effect = lower value 0.993 | S. cerevisiae deletion strains, locus YER111C, strain swi4, stronger effect = lower value 0.981 | S. cerevisiae deletion strains, locus YER155C, strain BEM2 (second series), stronger effect = lower value 0.973 | S. cerevisiae deletion strains, locus YFR010W, strain ubp6, stronger effect = lower value 1 | S. cerevisiae deletion strains, locus YGL167C, strain pmr1, stronger effect = lower value 0.992 | S. cerevisiae deletion strains, locus YGL173C, strain kem1, stronger effect = lower value 0.998 | S. cerevisiae deletion strains, locus YGL227W, strain vid30, stronger effect = lower value 0.989 | S. cerevisiae deletion strains, locus YGL240W, strain doc1, stronger effect = lower value 1 | S. cerevisiae deletion strains, locus YGL253W, strain hxk2, stronger effect = lower value 1.03 | S. cerevisiae deletion strains, locus YHR013C, strain ard1, stronger effect = lower value 0.966 | S. cerevisiae deletion strains, locus YHR027C, strain rpn1, stronger effect = lower value 1.01 | [2] 0.912 | S. cerevisiae deletion strains, locus YHR079C, strain IRE1, stronger effect = lower value 0.924 | S. cerevisiae deletion strains, locus YHR142W, strain chs7, stronger effect = lower value 1.04 | S. cerevisiae deletion strains, locus YJL092W, strain hpr5, stronger effect = lower value 1.01 | S. cerevisiae deletion strains, locus YJL095W, strain BCK1 (second series), stronger effect = lower value 1 | S. cerevisiae deletion strains, locus YJL095W, strain BCK1, stronger effect = lower value 0.983 | S. cerevisiae deletion strains, locus YJL115W, strain asf1, stronger effect = lower value 0.999 | S. cerevisiae deletion strains, locus YJL129C, strain trk1, stronger effect = lower value 1.02 | S. cerevisiae deletion strains, locus YJL154C, strain vps35, stronger effect = lower value 0.992 | S. cerevisiae deletion strains, locus YJL164C, strain tpk1, stronger effect = lower value 1.01 | S. cerevisiae deletion strains, locus YJL166W, strain qcr8, stronger effect = lower value 1.01 | [3] 1 | S. cerevisiae deletion strains, locus YJR066W, strain TOR1, stronger effect = lower value 0.909 | S. cerevisiae deletion strains, locus YKL160W, strain elf1, stronger effect = lower value 0.995 | S. cerevisiae deletion strains, locus YKR026C, strain gcn3, stronger effect = lower value 1.01 | S. cerevisiae deletion strains, locus YKR091W, strain srl3, stronger effect = lower value 0.992 | S. cerevisiae deletion strains, locus YLL001W, strain dnm1, stronger effect = lower value 0.997 | S. cerevisiae deletion strains, locus YLL026W, stronger effect = lower value 0.992 | S. cerevisiae deletion strains, locus YLL041C, strain sdh2, stronger effect = lower value 1.01 | S. cerevisiae deletion strains, locus YLR027C, strain aat2, stronger effect = lower value 1.01 | S. cerevisiae deletion strains, locus YLR113W, strain HOG1, stronger effect = lower value 0.942 | S. cerevisiae deletion strains, locus YLR221C, strain rsa3, stronger effect = lower value 0.999 | S. cerevisiae deletion strains, locus YLR258W, strain gsy2, stronger effect = lower value 1.01 | S. cerevisiae deletion strains, locus YLR262C, strain YPT6 (second series), stronger effect = lower value 0.927 | S. cerevisiae deletion strains, locus YLR320W, strain mms22, stronger effect = lower value 0.97 | S. cerevisiae deletion strains, locus YLR342W, strain FKS1, stronger effect = lower value 0.965 | S. cerevisiae deletion strains, locus YLR357W, strain rsc2, stronger effect = lower value 1.02 | S. cerevisiae deletion strains, locus YLR370C, strain arc18, stronger effect = lower value 1.01 | S. cerevisiae deletion strains, locus YLR384C, strain iki3, stronger effect = lower value 1.01 | S. cerevisiae deletion strains, locus YML120C, strain ndi1, stronger effect = lower value 0.994 | S. cerevisiae deletion strains, locus YMR058W, strain fet3, stronger effect = lower value 1.04 | S. cerevisiae deletion strains, locus YMR125W, strain sto1, stronger effect = lower value 1.03 | S. cerevisiae deletion strains, locus YMR129W, stronger effect = lower value 1 | S. cerevisiae deletion strains, locus YMR205C, strain PFK2, stronger effect = lower value 1.01 | S. cerevisiae deletion strains, locus YMR231W, strain pep5, stronger effect = lower value 0.993 | S. cerevisiae deletion strains, locus YNL071W, strain lat1, stronger effect = lower value 0.985 | S. cerevisiae deletion strains, locus YNL183C, strain NPR1, stronger effect = lower value 0.961 | S. cerevisiae deletion strains, locus YNL209W, strain ssb2, stronger effect = lower value 1.01 | S. cerevisiae deletion strains, locus YNL248C, strain rpa49, stronger effect = lower value 0.982 | S. cerevisiae deletion strains, locus YNL322C, strain KRE1 (second series), stronger effect = lower value 0.987 | S. cerevisiae deletion strains, locus YNR049C, strain mso1, stronger effect = lower value 1.01 | S. cerevisiae deletion strains, locus YOR001W, strain rrp6, stronger effect = lower value 1.01 | S. cerevisiae deletion strains, locus YOR070C, strain gyp1, stronger effect = lower value 1 | S. cerevisiae deletion strains, locus YOR080W, strain dia2, stronger effect = lower value 1 | S. cerevisiae deletion strains, locus YOR083W, strain WHI5, stronger effect = lower value 0.934 | S. cerevisiae deletion strains, locus YOR106W, strain vam3, stronger effect = lower value 0.994 | S. cerevisiae deletion strains, locus YOR231W, strain MKK1, stronger effect = lower value 0.928 | S. cerevisiae deletion strains, locus YOR265W, strain rbl2, stronger effect = lower value 1.01 | S. cerevisiae deletion strains, locus YOR270C, strain vph1, stronger effect = lower value 0.934 | S. cerevisiae deletion strains, locus YOR290C, strain snf2, stronger effect = lower value 0.999 | S. cerevisiae deletion strains, locus YPL051W, strain arl3, stronger effect = lower value 0.984 | S. cerevisiae deletion strains, locus YPL078C, strain atp4, stronger effect = lower value 0.989 | S. cerevisiae deletion strains, locus YPL106C, strain sse1, stronger effect = lower value 0.988 | S. cerevisiae deletion strains, locus YPL240C, strain hsp82, stronger effect = lower value 1 | S. cerevisiae deletion strains, locus YPL256C, strain CLN2, stronger effect = lower value 0.923
